# Laboratory results: PubChem BioAssay (NCATS)
# Inconclusive results are not listed. Activity calls are given as the source filed them. Unless noted, the call rests on the fitted dose curve.
# How the values were obtained:
# [1] = Primary qHTS to identify inhibitors of SARS-CoV-2 cell entry (AID 1645846); details: activity change, negative = inhibition: at 57.1 µM (top of the series) unless noted; further: nearly all actives have a fitted effect of over 45% in size; further: potency means the concentration at half of the fitted maximal effect
# Outline: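 Inhibition of spike-mediated entry was scored in human ACE2-transfected Expi293F cells. Particles were MLV-pseudotyped with Wuhan-Hu-1 S carrying a 19-aa C-terminal deletion; signal was luciferase after two days, scaled between spike PP and fusion-protein-free PP.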
# Papain (Carica papaya) = Papain (Carica papaya) (UniProt P00784); test: Primary qHTS assay for inhibitors of the protease papain (AID 1645873; active means well fitted curve in the direction sought with a large enough effect; an effect the other way counts as inactive or inconclusive;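 further: papain turnover of Z-FR-AMC read as the AMC fluorescence gain over 10 min; on the % scale 0 is the no-effect control and ±100 the full control effect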)
# Chain of Papain (Carica papaya) (P00784 whole entry, looked up): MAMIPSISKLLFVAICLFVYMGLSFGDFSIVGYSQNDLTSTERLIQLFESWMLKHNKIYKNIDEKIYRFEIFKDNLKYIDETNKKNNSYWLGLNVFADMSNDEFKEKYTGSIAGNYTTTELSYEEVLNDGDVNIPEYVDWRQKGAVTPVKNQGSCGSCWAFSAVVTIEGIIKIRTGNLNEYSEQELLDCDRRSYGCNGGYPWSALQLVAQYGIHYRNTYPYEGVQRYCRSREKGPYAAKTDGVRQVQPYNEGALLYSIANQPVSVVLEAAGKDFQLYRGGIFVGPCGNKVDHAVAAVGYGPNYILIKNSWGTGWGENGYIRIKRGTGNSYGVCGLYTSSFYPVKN
# [2] = molecular target: Catechol O-methyltransferase (Homo sapiens) (UniProt P21964); test: Confirmatory Screen for Target Class Profiling of Small Molecule Inhibitors of Methyltransferases (AID 1745852); details: MTase-Glo luminescence, SAH detection, recombinant enzyme; measured here: COMT max response; stronger effect = lower value; on activity change, negative = inhibition: on the % scale 0 is the no-effect control and ±100 the full control effect
# Chain of Catechol O-methyltransferase (Homo sapiens) (P21964 whole entry, looked up): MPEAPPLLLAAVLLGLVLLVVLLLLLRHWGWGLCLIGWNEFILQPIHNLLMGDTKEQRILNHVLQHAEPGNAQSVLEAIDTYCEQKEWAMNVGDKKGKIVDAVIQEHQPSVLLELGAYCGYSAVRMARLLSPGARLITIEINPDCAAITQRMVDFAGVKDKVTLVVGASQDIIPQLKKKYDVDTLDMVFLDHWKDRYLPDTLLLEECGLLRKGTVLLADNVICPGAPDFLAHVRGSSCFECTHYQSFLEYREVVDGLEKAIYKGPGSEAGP
# [3] = molecular target: Guanidinoacetate N-methyltransferase (Homo sapiens) (UniProt Q14353); test: as above; details: MTase-Glo luminescence, SAH detection, recombinant enzyme; activity change, negative = inhibition: at 57.3 µM (top of the series)
# [4] = molecular target: Nicotinamide N-methyltransferase (Homo sapiens) (UniProt P40261); test: as above; details: MTase-Glo luminescence, SAH detection, recombinant enzyme; measured here: NNMT max response; stronger effect = lower value
# Chain of Nicotinamide N-methyltransferase (Homo sapiens) (P40261 whole entry, looked up): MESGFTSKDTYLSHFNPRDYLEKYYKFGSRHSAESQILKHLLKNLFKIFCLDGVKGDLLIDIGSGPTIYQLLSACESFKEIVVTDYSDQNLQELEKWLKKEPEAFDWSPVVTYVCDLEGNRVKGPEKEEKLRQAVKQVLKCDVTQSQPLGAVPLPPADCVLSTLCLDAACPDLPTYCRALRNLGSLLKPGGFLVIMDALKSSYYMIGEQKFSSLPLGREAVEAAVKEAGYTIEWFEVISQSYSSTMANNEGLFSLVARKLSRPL
# [5] = molecular target: Phenylethanolamine N-methyltransferase (Homo sapiens) (UniProt P11086); test: as above; details: MTase-Glo luminescence, SAH detection, recombinant enzyme; measured here: PNMT max response; stronger effect = lower value
# Chain of Phenylethanolamine N-methyltransferase (Homo sapiens) (P11086 whole entry, looked up): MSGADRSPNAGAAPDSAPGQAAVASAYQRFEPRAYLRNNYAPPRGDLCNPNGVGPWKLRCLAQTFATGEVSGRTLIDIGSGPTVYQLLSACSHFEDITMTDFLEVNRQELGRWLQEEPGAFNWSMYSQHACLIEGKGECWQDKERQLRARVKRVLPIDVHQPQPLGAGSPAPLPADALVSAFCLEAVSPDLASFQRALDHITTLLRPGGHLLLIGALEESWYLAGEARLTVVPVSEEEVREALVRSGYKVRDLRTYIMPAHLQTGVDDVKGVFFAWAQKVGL
# [6] = molecular target: Rap guanine nucleotide exchange factor 3 (Homo sapiens) (UniProt O95398); test: Confirmatory qHTS for antagonist of cAMP-regulated guanine nucleotide exchange factor 3 (EPAC1) (AID 1645880; active means well fitted curve in the direction sought with a large enough effect; an effect the other way counts as inactive or inconclusive;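 further: plate controls were DMSO only for no effect and full effect of the ATA control for full effect; nearly all actives have a fitted effect of over 55% in size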)
# Chain of Rap guanine nucleotide exchange factor 3 (Homo sapiens) (O95398 whole entry, looked up): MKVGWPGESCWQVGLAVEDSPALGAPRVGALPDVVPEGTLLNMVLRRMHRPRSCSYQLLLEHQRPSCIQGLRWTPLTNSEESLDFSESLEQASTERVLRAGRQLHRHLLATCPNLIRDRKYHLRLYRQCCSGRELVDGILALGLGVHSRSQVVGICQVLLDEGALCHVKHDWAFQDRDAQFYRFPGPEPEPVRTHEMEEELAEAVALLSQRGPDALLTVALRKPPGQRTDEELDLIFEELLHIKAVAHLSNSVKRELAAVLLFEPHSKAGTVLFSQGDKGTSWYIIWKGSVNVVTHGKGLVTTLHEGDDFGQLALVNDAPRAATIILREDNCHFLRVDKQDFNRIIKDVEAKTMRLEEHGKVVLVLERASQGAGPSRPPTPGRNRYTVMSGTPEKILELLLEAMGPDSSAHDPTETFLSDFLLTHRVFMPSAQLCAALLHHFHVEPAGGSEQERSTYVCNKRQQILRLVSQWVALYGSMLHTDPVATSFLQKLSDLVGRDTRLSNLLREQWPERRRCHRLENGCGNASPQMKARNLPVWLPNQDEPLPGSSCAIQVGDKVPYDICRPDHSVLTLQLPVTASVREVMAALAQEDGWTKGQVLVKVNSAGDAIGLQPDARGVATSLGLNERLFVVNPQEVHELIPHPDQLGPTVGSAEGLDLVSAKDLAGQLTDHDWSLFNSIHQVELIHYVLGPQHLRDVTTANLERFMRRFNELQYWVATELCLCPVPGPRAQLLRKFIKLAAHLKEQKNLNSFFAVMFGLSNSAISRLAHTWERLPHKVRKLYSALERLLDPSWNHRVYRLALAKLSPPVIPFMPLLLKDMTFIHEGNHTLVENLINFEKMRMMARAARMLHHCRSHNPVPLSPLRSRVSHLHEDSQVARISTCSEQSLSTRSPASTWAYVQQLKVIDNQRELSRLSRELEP
# Outline: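 Released BODIPY-GDP fluoresces less than Rap1-bound BODIPY-GDP; the signal is followed at 480/540 nm at 5-min intervals over 30 min, after 5 min at room temperature. Reactions contain 100 nM EPAC1, 250 nM RAP1B-BODIPY-GDP and 50 uM GDP; results are normalized to ATA and DMSO.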
# [7] = molecular target: Rap guanine nucleotide exchange factor 3 (Homo sapiens) (UniProt O95398); test: Confirmatory qHTS for agonist of cAMP-regulated guanine nucleotide exchange factor 3 (EPAC1) (AID 1645881; active means well fitted curve in the direction sought with a large enough effect; an effect the other way counts as inactive or inconclusive;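 further: EPAC1 catalysed release of BODIPY-GDP from Rap1B seen as fluorescence loss; 100% = effect of cAMP agonist control; nearly all actives have a fitted effect of over 75% in size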)
# [8] = molecular target: Rap guanine nucleotide exchange factor 4 (Homo sapiens) (UniProt Q8WZA2); test: Confirmatory qHTS for antagonist of cAMP-regulated guanine nucleotide exchange factor 4 (EPAC2) (AID 1645885; active means well fitted curve in the direction sought with a large enough effect; an effect the other way counts as inactive or inconclusive; further: on the % scale 0 is the no-effect control and ±100 the full control effect; nearly all actives have a fitted effect of over 25% in size)
# Chain of Rap guanine nucleotide exchange factor 4 (Homo sapiens) (Q8WZA2 whole entry, looked up, the tested form may be a part): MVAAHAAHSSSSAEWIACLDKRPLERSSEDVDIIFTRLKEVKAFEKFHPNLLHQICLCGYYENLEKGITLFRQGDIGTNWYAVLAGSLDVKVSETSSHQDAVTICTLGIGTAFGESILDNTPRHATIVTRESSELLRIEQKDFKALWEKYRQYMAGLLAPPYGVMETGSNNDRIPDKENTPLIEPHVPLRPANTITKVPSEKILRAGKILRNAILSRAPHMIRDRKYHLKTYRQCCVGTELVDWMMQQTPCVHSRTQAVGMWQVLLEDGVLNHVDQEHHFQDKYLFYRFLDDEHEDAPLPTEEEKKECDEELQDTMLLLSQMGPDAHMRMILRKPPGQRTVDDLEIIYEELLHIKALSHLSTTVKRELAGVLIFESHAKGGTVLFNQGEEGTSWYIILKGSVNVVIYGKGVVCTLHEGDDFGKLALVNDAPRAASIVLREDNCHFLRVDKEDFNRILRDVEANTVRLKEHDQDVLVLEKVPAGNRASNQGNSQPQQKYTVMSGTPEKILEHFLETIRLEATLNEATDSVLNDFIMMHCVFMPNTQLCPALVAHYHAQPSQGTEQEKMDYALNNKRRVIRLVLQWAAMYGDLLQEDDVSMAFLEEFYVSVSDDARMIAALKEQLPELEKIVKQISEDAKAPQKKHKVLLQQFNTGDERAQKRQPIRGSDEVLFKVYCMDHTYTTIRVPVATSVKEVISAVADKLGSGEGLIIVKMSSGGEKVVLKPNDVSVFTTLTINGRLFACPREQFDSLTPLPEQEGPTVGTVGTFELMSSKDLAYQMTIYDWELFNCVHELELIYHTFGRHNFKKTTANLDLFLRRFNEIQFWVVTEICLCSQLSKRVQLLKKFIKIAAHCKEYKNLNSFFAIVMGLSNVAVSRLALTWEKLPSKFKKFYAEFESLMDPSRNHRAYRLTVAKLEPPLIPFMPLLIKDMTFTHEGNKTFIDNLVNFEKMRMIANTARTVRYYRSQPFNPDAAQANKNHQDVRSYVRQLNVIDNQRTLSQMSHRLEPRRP
# [9] = Primary qHTS for inhibitors of nuclear receptor binding SET domain protein 2 (NSD2) in an isogenic RCH-ACV NSD2 p.E1099K mutant (9B) (AID 1645876; active means well fitted curve in the direction sought with a large enough effect; an effect the other way counts as inactive or inconclusive; further: on the % scale 0 is the no-effect control and ±100 the full control effect; nearly all actives have a fitted effect of over 70% in size)
# [10] = Primary qHTS for inhibitors of nuclear receptor binding SET domain protein 2 (NSD2) in an RCH-ACV wild type WT cells (2C) (AID 1645877; active means well fitted curve in the direction sought with a large enough effect; an effect the other way counts as inactive or inconclusive; further: on the % scale 0 is the no-effect control and ±100 the full control effect; nearly all actives have a fitted effect of over 70% in size)
compound,measurement,setting,value
C=CCc1cccc(/C=N/NC(=O)CN2CCN(Cc3ccccc3)CC2)c1O,Potency,[1],31.6 µM (active)
COc1cc2c(cc1OC)[C@@H]1C(=O)c3ccc4c(c3O[C@@H]1CO2)C=CC(C)(C)O4,"activity change, negative = inhibition",[1],-98.6%
CC1=C[C@@H]2[C@@H]([C@@H](O)C[C@@]3(C)[C@H]2C[C@@H](C)[C@]3(O)C(=O)CO)[C@@]2(C)Cc3cnn(-c4ccccc4)c3C=C12,Potency,[1],inactive
NC(=O)CN1CC(O)CC1=O (configuration not stated),Potency,Papain (Carica papaya),inactive
Cc1ccc(C(N)=O)cc1Nc1nccc(-c2cn(C(C)C)c3cnccc23)n1,Potency,[1],8.91 µM (active)
CN(c1ncccc1CNc1nc(Nc2ccc3c(c2)CC(=O)N3)ncc1C(F)(F)F)S(C)(=O)=O,Potency,[1],3.16 µM (active)
S=C(NCc1ccc2c(c1)OCO2)N1CCN(c2ncnc3c2oc2ccccc23)CC1,Potency,[1],6.31 µM (active)
CNCCc1ccc(O)c(O)c1,Potency,Papain (Carica papaya),inactive
same,activity,[2],109%
same,"activity change, negative = inhibition",[3],3.55%
same,activity,[4],-0.877%
same,activity,[5],1.2%
COc1cc(OC2CCN(C)CC2)ccc1Nc1ncc2c(n1)n(C1CCCC1)c(=O)n2C,Potency,[1],28.2 µM (active)
C=CCn1c(=O)c2cnc(Nc3ccc(N4CCN(C)CC4)cc3)nc2n1-c1cccc(C(C)(C)O)n1,Potency,[1],1.41 µM (active)
CN(C)CCN(C)C(=O)c1ccc(NC(=O)Nc2ccc(-c3nc(N4CCOCC4)c4ccn(CC(F)(F)F)c4n3)cc2)cc1,"activity change, negative = inhibition",[1],-96.8%
C=CC(=O)Nc1cccc(Oc2nc(Nc3ccc(N4CCN(C)CC4)cc3OC)ncc2Cl)c1,Potency,[1],31.6 µM (active)
CC(C)(C)OC(=O)Nc1ccc(-c2cc(C(=O)NCCCCCCC(=O)NO)no2)cc1,"activity change, negative = inhibition",[1],-8.17%
CN(C)CCCN=c1c2ccccc2n(C)c2[nH]c(=O)n(C)c(=O)c12,Potency,[1],31.6 µM (active)
Cc1nc(-c2ccc(-c3ccc(C(=O)N4CCc5cc6c(cc54)C4(CCN(C)CC4)CO6)cc3)c(C)c2)no1,outcome,[6],inactive
same,outcome,[7],inactive
same,Potency,[8],inactive
COc1cc2c(cc1O)CC[C@@H]1[C@@H]2CC[C@]2(C)[C@@H](O)CC[C@@H]12,"activity change, negative = inhibition",[1],-26.7%
Nc1ccc(Cl)cc1,Potency,[9],inactive
same,Potency,[10],inactive
O=c1cc(N2CCOCC2)oc2c(-c3cccc4c3sc3ccccc34)cccc12,Potency,[1],7.94 µM (active)
O=C(O)c1ccc(O)c2ncc(N3CCOCC3)cc12,Potency,[1],28.2 µM (active)
CS(=N)(=O)CC[C@H](N)C(=O)O (some centres not stated),Potency,Papain (Carica papaya),inactive
COCCn1c2c([n+](Cc3cnccn3)c1C)C(=O)c1ccccc1C2=O,"activity change, negative = inhibition",[1],-98.5%
Cc1nn(Cc2ccccc2Cl)c(C)c1CN(C)CC(O)COc1ccc(Cl)cc1 (configuration not stated),Potency,[1],31.6 µM (active)
CN(C)c1ccc(Nc2nc(N)n(C(=O)c3c(F)cccc3F)n2)cc1,Potency,[1],12.6 µM (active)
CCc1cncnc1N1CCN(Cc2nc3ccc(C(F)(F)F)cc3[nH]2)CC1,Potency,[1],28.2 µM (active)
C[C@@]12O[C@@H](C[C@]1(O)CO)n1c3ccccc3c3c4c(c5c6ccccc6n2c5c31)CNC4=O,Potency,[1],1.41 µM (active)
CC(C)[C@H](C(=O)Nc1ccc(C(=O)NO)cc1)c1ccccc1,"activity change, negative = inhibition",[1],-95.5%
O=C(O)CC[N+](=O)[O-],Potency,Papain (Carica papaya),inactive
COc1ccc2c(c1)CC[C@@H](CN(C)CC(=O)O)[C@H]2c1ccccc1,Potency,[1],inactive
CCCCCCCc1ccc(CCc2cccc(O)c2C(=O)O)cc1,"activity change, negative = inhibition",[1],-27.4%
Cn1cnc(CCN)c1,Potency,Papain (Carica papaya),inactive
same,activity,[2],2.37%
same,"activity change, negative = inhibition",[3],1.75%
same,activity,[4],-8.03%
same,activity,[5],3.1%
C=CCN1CC[C@]23CCCCC2[C@H]1Cc1ccc(O)cc13 (some centres not stated),Potency,Papain (Carica papaya),inactive
CN1C2CCC1CC(OC(=O)c1cc(Cl)cc(Cl)c1)C2 (configuration not stated),Potency,Papain (Carica papaya),inactive
C[C@@H](Oc1cc(-n2cnc3ccc(CN4CCN(C)CC4)cc32)sc1C(N)=O)c1ccccc1C(F)(F)F,"activity change, negative = inhibition",[1],-97%
CN(NC(=O)CC(=O)NN(C)C(=S)c1ccccc1)C(=S)c1ccccc1,"activity change, negative = inhibition",[1],-97.7%
CNCCc1c[nH]c2ccc(O)cc12,Potency,Papain (Carica papaya),inactive
same,activity,[2],2.02%
same,"activity change, negative = inhibition",[3],1.54%
same,activity,[4],-11.4%
same,activity,[5],0.784%
CCC(=O)N1CCN(c2ccc(-n3c(=O)ccc4cnc5ccc(-c6cnc7ccccc7c6)cc5c43)cc2C(F)(F)F)CC1,"activity change, negative = inhibition",[1],-91.2% [at 27.1 µM]
COc1c(C)cnc(Cn2cnc3c(Cl)nc(N)nc32)c1C,"activity change, negative = inhibition",[1],-96.5%
